# Article PMC7862700, “An all-to-all approach to the identification of sequence-specific readers for epigenetic DNA modifications on cytosine”
# Experiments:
# Assay in all cases: DAPPL (digital affinity profiling via proximity ligation, sequencing); 10 mM Tris-HCl pH 7.5, 50 mM NaCl, 1 mM DTT, 4% glycerol, room temperature, 30 min; GST-TFs on glutathione beads, 16-mer random dsDNA library, 0.1% formaldehyde crosslink after washing; high values mean tight binding
# [1] = biological target: T1, FLI1 (Homo sapiens, UniProt Q01543 1-452); details: protein: recombinant; tags: N-terminal GST; dsDNA, one strand shown
# T1 sequence: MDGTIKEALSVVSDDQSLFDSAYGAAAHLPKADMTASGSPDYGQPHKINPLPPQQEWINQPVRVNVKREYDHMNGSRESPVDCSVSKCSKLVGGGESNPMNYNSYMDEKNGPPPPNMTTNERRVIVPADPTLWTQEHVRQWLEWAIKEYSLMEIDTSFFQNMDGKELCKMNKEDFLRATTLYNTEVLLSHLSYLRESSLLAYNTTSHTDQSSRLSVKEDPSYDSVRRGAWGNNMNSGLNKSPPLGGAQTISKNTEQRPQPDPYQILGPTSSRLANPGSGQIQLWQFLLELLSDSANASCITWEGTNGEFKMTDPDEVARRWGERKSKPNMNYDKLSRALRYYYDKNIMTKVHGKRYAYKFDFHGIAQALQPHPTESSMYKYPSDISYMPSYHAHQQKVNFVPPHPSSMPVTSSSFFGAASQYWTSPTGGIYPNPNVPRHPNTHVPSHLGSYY
# Summary of the method: (§1)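 Human transcription factors fused to GST were expressed in yeast, captured on glutathione beads, given DNA barcodes and pooled with a GST-only negative control. Pools were incubated with 200 nmole of a 16-mer random double-stranded DNA library in Tris/NaCl/DTT/glycerol buffer at room temperature for 30 min. They were then washed, crosslinked with 0.1% formaldehyde, proximity-ligated (BsaI/T4 ligase, 1 h, 37 °C), PCR-amplified and sequenced on an Illumina NextSeq500. Binding signal is each 6-mer's read frequency for a factor divided by its frequency for the GST control.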
# [2] = biological target: T2, ELK1 (Homo sapiens, UniProt P19419 1-428); details: protein: recombinant; tags: N-terminal GST; dsDNA, one strand shown
# T2 sequence: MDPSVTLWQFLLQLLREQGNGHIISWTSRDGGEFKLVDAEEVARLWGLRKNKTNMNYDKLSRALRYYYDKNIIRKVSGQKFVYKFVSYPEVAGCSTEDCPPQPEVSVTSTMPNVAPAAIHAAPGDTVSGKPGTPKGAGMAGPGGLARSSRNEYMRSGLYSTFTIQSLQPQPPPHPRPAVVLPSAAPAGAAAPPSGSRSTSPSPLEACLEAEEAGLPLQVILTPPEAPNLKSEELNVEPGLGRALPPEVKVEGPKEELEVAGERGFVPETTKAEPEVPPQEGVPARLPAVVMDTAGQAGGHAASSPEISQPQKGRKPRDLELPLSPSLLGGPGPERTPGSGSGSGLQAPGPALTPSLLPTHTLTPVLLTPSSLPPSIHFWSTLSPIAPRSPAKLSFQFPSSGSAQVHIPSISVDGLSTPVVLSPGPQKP
# Summary of the method: as §1
# [3] = biological target: T3, GABPA (Homo sapiens, UniProt Q06546 1-454); details: protein: recombinant; tags: N-terminal GST; dsDNA, one strand shown
# T3 sequence: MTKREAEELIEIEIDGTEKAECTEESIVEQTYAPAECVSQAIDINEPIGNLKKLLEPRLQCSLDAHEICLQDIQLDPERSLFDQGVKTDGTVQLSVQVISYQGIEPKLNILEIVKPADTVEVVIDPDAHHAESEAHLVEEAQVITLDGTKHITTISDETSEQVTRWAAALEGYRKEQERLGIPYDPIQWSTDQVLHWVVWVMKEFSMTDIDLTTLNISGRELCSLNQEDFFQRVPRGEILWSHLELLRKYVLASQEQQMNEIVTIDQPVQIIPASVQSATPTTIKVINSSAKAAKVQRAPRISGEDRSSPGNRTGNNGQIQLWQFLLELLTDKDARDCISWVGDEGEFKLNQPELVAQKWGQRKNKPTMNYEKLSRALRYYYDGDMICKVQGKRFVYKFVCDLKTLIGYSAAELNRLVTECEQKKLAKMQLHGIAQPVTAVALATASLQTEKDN
# Summary of the method: as §1
# [4] = biological target: T4, ERG (Homo sapiens, UniProt P11308 1-479); details: protein: recombinant; tags: N-terminal GST; dsDNA, one strand shown
# T4 sequence: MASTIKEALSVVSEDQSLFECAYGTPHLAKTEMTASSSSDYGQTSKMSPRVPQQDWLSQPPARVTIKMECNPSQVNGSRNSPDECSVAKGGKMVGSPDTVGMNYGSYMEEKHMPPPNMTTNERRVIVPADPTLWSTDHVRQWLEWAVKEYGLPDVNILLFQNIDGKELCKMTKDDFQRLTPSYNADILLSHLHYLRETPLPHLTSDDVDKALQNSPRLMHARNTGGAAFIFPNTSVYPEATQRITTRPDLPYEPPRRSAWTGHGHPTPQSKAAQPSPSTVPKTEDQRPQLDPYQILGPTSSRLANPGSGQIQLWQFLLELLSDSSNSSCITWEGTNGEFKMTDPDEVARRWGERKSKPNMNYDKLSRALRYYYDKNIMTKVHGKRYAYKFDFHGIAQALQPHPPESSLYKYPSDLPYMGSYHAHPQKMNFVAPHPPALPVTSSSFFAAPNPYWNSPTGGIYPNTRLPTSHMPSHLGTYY
# Summary of the method: as §1
# [5] = biological target: ELF1 (Homo sapiens, UniProt P32519 1-619); details: protein: recombinant; tags: N-terminal GST; dsDNA, one strand shown
# Summary of the method: as §1
# [6] = biological target: T5, EHF (Homo sapiens, UniProt Q9NZC4 1-300); details: protein: recombinant; tags: N-terminal GST; dsDNA, one strand shown
# T5 sequence: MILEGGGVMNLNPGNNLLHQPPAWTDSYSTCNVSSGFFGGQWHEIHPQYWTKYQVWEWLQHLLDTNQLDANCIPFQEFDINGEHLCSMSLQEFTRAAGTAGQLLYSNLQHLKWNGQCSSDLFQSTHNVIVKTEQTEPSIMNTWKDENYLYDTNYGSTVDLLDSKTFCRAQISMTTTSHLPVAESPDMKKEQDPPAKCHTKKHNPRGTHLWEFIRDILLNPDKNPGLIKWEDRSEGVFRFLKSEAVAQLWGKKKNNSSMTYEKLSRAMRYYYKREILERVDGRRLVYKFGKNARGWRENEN
# Summary of the method: as §1
# [7] = biological target: SPI1 (Homo sapiens, UniProt P17947 1-270); details: protein: recombinant; tags: N-terminal GST; dsDNA, one strand shown
# Summary of the method: as §1
# [8] = biological target: SPIB (Homo sapiens, UniProt Q01892 1-262); details: protein: recombinant; tags: N-terminal GST; dsDNA, one strand shown
# Summary of the method: as §1
# [9] = biological target: T6, ELK3 (Homo sapiens, UniProt P41970 1-407); details: protein: recombinant; tags: N-terminal GST; dsDNA, one strand shown
# T6 sequence: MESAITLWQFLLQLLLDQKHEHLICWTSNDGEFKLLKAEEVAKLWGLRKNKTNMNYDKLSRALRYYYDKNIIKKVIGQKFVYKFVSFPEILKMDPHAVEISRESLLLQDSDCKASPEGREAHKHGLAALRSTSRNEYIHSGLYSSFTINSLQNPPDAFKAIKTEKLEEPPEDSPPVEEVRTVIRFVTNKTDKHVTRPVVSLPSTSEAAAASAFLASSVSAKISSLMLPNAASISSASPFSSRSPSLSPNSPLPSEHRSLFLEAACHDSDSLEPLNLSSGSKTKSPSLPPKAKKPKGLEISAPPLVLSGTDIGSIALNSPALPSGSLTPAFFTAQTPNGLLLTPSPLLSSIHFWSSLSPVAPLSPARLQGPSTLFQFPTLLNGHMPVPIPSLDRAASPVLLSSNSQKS
# Summary of the method: as §1
# [10] = biological target: T7, FEV (Homo sapiens, UniProt Q99581 1-238); details: protein: recombinant; tags: N-terminal GST; dsDNA, one strand shown
# T7 sequence: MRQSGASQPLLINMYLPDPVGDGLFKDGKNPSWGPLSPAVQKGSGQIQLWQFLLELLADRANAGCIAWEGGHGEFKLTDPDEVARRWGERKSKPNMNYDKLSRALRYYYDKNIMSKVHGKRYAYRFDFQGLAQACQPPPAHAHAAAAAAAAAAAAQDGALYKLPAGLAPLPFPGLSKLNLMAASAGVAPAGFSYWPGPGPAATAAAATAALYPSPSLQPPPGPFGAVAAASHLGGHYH
# Summary of the method: as §1
# [11] = biological target: ETV5 (Homo sapiens, UniProt P41161 1-510); details: protein: recombinant; tags: N-terminal GST; dsDNA, one strand shown
# Summary of the method: as §1
# [12] = biological target: HSF1 (Homo sapiens, UniProt Q00613 1-529); details: protein: recombinant; tags: N-terminal GST; chain copies: 3; dsDNA, one strand shown
# Summary of the method: as §1
# [13] = biological target: T8, SPIC (Homo sapiens, UniProt Q8N5J4 1-248); details: protein: recombinant; tags: N-terminal GST; dsDNA, one strand shown
# T8 sequence: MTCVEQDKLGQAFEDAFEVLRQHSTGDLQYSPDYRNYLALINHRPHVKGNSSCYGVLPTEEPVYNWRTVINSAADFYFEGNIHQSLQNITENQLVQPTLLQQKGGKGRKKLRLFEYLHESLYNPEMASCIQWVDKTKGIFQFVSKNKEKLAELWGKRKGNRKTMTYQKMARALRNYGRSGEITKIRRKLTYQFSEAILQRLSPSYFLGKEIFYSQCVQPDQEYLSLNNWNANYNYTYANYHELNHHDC
# Summary of the method: as §1
# [14] = biological target: ELF4 (Homo sapiens, UniProt Q99607 1-663); details: protein: recombinant; tags: N-terminal GST; dsDNA, one strand shown
# Summary of the method: as §1
# [15] = biological target: T9, ELK4 (Homo sapiens, UniProt P28324-2 1-405); details: protein: recombinant; tags: N-terminal GST; dsDNA, one strand shown
# T9 sequence: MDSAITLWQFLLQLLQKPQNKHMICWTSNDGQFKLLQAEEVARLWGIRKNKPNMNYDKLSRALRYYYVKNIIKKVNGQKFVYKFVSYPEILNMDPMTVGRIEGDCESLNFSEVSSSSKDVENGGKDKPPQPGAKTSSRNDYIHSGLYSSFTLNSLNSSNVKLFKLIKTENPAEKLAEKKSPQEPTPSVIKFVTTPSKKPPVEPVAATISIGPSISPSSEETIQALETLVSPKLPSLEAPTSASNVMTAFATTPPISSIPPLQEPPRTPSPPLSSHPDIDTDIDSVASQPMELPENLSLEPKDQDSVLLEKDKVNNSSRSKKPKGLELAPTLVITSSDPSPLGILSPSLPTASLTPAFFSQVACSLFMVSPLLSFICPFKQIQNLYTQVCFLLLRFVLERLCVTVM
# Summary of the method: as §1
# [16] = biological target: T10, ETV2 (Homo sapiens, UniProt O00321 1-342); details: protein: recombinant; tags: N-terminal GST; dsDNA, one strand shown
# T10 sequence: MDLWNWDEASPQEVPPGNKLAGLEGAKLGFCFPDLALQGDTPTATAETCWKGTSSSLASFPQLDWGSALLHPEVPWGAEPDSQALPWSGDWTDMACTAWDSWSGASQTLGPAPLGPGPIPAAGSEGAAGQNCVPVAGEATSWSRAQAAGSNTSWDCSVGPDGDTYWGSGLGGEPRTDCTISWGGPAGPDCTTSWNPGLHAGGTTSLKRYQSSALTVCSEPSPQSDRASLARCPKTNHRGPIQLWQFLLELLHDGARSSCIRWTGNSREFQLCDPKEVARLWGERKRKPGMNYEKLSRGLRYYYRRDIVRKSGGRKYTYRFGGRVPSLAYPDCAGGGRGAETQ
# Summary of the method: as §1
# [17] = biological target: T11, ELF3 (Homo sapiens, UniProt P78545 1-371); details: protein: recombinant; tags: N-terminal GST; dsDNA, one strand shown
# T11 sequence: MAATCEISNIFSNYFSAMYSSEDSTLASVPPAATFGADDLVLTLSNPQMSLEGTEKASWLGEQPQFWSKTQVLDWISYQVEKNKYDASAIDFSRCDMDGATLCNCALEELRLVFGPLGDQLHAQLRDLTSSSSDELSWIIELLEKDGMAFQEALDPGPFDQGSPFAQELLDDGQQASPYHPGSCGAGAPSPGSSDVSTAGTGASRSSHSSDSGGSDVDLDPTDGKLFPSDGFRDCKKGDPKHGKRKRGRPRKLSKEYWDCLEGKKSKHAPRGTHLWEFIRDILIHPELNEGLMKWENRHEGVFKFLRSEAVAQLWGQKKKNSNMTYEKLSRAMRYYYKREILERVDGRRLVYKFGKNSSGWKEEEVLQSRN
# Summary of the method: as §1
# [18] = biological target: CRX (Homo sapiens, UniProt O43186 1-299); details: protein: recombinant; tags: N-terminal GST; dsDNA, one strand shown
# Summary of the method: as §1
# [19] = biological target: ETV1 (Homo sapiens, UniProt P50549 1-477); details: protein: recombinant; tags: N-terminal GST; dsDNA, one strand shown
# Summary of the method: as §1
# Chain of CRX (O43186 whole entry): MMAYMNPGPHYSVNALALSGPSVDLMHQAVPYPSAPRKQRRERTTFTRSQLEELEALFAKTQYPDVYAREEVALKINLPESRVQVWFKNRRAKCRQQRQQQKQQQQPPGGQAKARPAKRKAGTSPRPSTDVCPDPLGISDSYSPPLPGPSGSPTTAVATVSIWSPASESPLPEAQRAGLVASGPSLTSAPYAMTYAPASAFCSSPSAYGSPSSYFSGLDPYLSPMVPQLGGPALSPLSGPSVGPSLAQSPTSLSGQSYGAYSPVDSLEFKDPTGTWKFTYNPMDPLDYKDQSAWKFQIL
# Chain of SPIB (Q01892 whole entry): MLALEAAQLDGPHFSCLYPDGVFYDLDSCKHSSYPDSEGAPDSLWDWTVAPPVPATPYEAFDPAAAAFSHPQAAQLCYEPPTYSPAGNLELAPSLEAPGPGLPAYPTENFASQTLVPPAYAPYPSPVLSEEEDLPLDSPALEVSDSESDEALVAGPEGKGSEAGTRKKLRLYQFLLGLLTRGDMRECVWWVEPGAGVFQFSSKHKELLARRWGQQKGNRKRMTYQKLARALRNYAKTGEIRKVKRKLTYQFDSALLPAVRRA
# Chain of HSF1 (Q00613 whole entry): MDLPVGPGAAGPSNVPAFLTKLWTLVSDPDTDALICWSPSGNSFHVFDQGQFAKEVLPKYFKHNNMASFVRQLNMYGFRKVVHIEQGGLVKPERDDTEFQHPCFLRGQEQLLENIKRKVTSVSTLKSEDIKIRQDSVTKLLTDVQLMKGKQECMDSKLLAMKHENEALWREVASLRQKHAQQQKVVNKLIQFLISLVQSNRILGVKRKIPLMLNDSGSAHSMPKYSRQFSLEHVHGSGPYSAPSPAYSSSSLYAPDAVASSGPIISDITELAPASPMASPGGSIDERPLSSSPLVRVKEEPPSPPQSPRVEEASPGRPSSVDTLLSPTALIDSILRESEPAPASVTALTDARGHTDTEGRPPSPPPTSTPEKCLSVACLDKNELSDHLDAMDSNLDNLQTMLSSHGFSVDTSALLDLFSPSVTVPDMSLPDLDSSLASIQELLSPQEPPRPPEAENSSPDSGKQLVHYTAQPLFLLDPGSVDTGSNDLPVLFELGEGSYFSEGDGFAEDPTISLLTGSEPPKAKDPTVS
# Chain of ELF1 (P32519 whole entry): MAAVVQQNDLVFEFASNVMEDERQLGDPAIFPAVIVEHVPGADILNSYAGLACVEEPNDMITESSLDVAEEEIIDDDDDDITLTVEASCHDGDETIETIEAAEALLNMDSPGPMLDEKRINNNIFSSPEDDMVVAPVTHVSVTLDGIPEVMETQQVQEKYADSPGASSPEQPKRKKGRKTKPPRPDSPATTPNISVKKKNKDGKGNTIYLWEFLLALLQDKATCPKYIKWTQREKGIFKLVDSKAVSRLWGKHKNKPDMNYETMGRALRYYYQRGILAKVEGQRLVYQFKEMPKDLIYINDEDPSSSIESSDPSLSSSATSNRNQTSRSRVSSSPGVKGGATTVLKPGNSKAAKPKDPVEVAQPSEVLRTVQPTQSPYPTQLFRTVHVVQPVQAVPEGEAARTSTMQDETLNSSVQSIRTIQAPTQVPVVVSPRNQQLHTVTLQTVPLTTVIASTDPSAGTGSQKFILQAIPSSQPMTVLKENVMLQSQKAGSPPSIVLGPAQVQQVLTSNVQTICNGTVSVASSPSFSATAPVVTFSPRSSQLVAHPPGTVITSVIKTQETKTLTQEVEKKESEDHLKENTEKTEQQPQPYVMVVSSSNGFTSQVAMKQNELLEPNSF
# Chain of ETV5 (P41161 whole entry): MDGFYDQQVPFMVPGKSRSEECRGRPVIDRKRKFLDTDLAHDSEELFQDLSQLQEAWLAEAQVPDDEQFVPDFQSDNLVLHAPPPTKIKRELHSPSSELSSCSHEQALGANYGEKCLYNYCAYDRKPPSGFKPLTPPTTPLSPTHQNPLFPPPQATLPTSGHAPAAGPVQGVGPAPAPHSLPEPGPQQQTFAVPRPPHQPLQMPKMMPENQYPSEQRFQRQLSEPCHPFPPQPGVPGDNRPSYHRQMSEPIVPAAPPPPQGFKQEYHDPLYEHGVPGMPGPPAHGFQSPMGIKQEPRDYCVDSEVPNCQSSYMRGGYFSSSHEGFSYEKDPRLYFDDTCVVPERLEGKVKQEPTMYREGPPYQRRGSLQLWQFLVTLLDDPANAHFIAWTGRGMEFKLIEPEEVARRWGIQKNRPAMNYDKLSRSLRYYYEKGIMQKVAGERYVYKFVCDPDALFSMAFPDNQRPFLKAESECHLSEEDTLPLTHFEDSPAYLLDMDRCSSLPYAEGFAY
# Chain of ETV1 (P50549 whole entry): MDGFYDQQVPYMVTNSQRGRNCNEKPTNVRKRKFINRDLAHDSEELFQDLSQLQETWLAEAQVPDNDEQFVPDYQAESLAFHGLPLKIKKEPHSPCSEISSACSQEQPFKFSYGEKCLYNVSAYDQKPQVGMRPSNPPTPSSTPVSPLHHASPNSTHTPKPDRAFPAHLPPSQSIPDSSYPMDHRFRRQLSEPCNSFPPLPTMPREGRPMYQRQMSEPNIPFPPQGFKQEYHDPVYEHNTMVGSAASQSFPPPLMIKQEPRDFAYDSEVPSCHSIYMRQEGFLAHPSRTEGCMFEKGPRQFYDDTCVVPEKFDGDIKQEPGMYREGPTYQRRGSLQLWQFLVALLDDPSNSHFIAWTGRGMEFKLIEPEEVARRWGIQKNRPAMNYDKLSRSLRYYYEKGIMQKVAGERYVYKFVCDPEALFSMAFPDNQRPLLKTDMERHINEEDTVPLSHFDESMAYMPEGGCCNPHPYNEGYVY
# Chain of ELF4 (Q99607 whole entry): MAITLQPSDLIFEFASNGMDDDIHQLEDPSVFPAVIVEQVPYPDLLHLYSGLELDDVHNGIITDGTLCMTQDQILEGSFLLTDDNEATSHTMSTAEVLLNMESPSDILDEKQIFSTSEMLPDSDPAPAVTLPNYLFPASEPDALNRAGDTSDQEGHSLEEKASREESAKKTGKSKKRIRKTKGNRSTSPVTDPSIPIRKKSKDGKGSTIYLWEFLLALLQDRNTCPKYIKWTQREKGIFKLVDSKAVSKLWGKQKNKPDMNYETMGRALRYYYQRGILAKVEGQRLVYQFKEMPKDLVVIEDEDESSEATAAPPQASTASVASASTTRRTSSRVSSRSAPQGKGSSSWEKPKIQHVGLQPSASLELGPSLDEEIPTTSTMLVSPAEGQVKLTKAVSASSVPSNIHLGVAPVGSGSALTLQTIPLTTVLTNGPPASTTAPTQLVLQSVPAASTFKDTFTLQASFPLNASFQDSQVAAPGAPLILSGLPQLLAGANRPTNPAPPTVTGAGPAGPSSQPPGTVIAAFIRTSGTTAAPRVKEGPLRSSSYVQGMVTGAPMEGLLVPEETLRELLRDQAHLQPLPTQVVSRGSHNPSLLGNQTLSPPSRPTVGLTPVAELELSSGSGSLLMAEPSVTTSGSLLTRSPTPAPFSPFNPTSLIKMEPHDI
sequence,measurement,setting,value
CCGAAT,binding signal,[1],"1.23 fold enrichment (6-mer frequency, TF over GST control)"
same,binding signal,[2],"1.1 fold enrichment (6-mer frequency, TF over GST control)"
same,binding signal,[3],"1.25 fold enrichment (6-mer frequency, TF over GST control)"
same,binding signal,[4],"1.07 fold enrichment (6-mer frequency, TF over GST control)"
same,binding signal,[5],"1.22 fold enrichment (6-mer frequency, TF over GST control)"
same,binding signal,[6],"1.24 fold enrichment (6-mer frequency, TF over GST control)"
same,binding signal,[7],"1.2 fold enrichment (6-mer frequency, TF over GST control)"
same,binding signal,[8],"1.22 fold enrichment (6-mer frequency, TF over GST control)"
same,binding signal,[9],"1.14 fold enrichment (6-mer frequency, TF over GST control)"
same,binding signal,[10],"1.16 fold enrichment (6-mer frequency, TF over GST control)"
same,binding signal,[11],"1.14 fold enrichment (6-mer frequency, TF over GST control)"
same,binding signal,[12],"1.64 fold enrichment (6-mer frequency, TF over GST control)"
same,binding signal,[13],"1.29 fold enrichment (6-mer frequency, TF over GST control)"
same,binding signal,[14],"1.16 fold enrichment (6-mer frequency, TF over GST control)"
same,binding signal,[15],"1.06 fold enrichment (6-mer frequency, TF over GST control)"
same,binding signal,[16],"1.12 fold enrichment (6-mer frequency, TF over GST control)"
same,binding signal,[17],"1.16 fold enrichment (6-mer frequency, TF over GST control)"
same,binding signal,[18],"1.33 fold enrichment (6-mer frequency, TF over GST control)"
same,binding signal,[19],"1.19 fold enrichment (6-mer frequency, TF over GST control)"
